Screening results as filed in PubChem.
GPR151 ag: activates the human receptor GPR151. PathHunter beta-arrestin GPR151 cells, luminescence. Q8TDV0. activation, % at 11.2 µM. 650,000 tested, 1% active. AID 1508602; in the data active = activation above about 4.9%
MITF primary: blocks human microphthalmia-associated transcription factor | O75030 | AlphaScreen MITF homodimerization, bead proximity signal | inhibition, % at 2.6 µM | 650,000 tested, 0.91% active; in the data active = inhibition above about 50%
TEAD-YAP inh: TEAD-YAP interaction inhibition; 640,000 tested, 1.4% active; HEK-TIYL cells, TEAD-Gal4/YAP UAS-luciferase luminescence; inhibition, % at 9.12 µM; in the data active = inhibition above about 32%
FBW7 act: human FBW7 E3 ligase activation, primary screen; Q969H0; 650,000 tested, 0.13% active; AID 1259310; normalized activity (activation), % at 26.1 µM; AlphaScreen FBW7–phospho-cyclin E peptide binding, activator screen; in the data active = normalized activity above about 1.9%;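 also: purified mutant Fbw7 with reduced substrate affinity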
Target sequence (Q969H0 whole entry, looked up): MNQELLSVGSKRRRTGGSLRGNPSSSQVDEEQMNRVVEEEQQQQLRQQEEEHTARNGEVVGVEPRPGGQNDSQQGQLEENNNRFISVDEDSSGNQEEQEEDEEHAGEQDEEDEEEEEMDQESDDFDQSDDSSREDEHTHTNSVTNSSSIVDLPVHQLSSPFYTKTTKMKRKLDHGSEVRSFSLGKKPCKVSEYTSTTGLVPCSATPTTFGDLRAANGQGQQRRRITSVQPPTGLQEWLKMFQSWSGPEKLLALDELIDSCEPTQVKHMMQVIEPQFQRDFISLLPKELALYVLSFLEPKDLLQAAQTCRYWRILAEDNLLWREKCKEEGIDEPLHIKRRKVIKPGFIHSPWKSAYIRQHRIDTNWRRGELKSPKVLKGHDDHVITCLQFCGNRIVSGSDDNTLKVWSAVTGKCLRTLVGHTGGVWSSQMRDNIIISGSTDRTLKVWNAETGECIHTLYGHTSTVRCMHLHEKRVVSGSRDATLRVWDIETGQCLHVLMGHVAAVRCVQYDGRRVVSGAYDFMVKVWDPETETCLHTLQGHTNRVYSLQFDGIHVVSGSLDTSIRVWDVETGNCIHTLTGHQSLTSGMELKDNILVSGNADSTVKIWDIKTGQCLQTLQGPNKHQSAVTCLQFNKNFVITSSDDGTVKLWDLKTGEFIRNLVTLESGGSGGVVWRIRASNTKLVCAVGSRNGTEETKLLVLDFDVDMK
GPR151 confirm: confirmation of human GPR151 activators; shares compounds with GPR151 ag; GPR151 PathHunter beta-arrestin cells, luminescence, 90 min; % of EA-reagent control over plate median; activation, % at 11.2 µM; 6,700 tested, under 10 active; AID 1508609;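 active = mean percent activation across replicates above the confirmation screen cutoff of 4.91%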
GPR119 ag: counter-screen for GPR151 activators: effect on human GPR119; GPR119 PathHunter beta-arrestin cells, luminescence, 90 min; 0 = compound-well median, 100 = enzyme-acceptor control; 6,700 tested, 0.3% active; activation, % at 11.2 µM; shares compounds with GPR151 ag;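 active = mean percent activation in the counterscreen above 29.09%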;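 also: counterscreen on off-target GPR119 to flag nonselective hits from the GPR151 activator screen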
Each line names hits and unclear results; the compound was inactive in the other large screens (follow-up assays come after a bar, where shown). Sampled rows, rich in hits. Any-hit rate of the full collection: about 3.5%.

Nc1nnc(-c2ccc(C(=O)O)cc2)s1	GPR151 ag 7.6 | GPR151 confirm inactive | GPR119 ag inactive
Cc1cc(NC(=O)COC(=O)c2ccc(N(C)C)c([N+](=O)[O-])c2)no1	none
CN1CCN(C(c2cccnc2)c2ccc3cccnc3c2O)CC1 (configuration not stated)	none
O=C(Nc1ccncc1)c1ccc(C(=O)Nc2ccncc2)cc1	none
COc1ccc(CCNC(=O)c2ccnc(Nc3nc4ccccc4n3C)c2)cc1	none
CC[C@@H]1NC(=O)[C@@H]2C[C@H](NC(=O)OCc3ccccc3)CN2C1=O	GPR151 ag 5.8 | GPR151 confirm inactive | GPR119 ag inactive
COC(=O)CSc1cccc2cccnc12	none
CCOC(=O)C1CCCN(c2ccc(NC(=O)c3snc4c(=O)[nH]cnc34)cc2)C1 (configuration not stated)	GPR151 ag 7.4 | GPR151 confirm inactive | GPR119 ag inactive
O=[N+]([O-])c1cc2c3c(c1)C1C=CCC1C(c1ccc(F)cc1)N3CC1CC=CC21 (configuration not stated)	none
CCOC(=O)c1c(NC(=O)c2ccc(S(=O)(=O)N3CCCCC3)cc2)sc2c1CCN(C(=O)OCC)C2	none
COc1cccc2cc(C(=O)Nc3ccccc3[N+](=O)[O-])c(=O)oc12	GPR151 ag 13 | GPR151 confirm inactive | GPR119 ag inactive
O=C(Nc1ccccc1F)c1c(O)c2cccc3c2n(c1=O)CC3	none
COc1cc(N2CCOCC2)ccc1Nc1ncc(Cl)c(Nc2ccccc2C(=O)NC2CC2)n1	none
CC(C)c1ccc(N(C)S(=O)(=O)c2ccc3[nH]cc(C(=O)NCCN4CCOCC4)c(=O)c3c2)cc1	GPR151 ag 5.1 | GPR151 confirm inactive | GPR119 ag inactive
Cc1ccc(-n2c3c(cc(C(=O)Nc4ccc(F)cc4)c2=O)C(=O)CCC3)cc1	GPR151 ag 5.5 | GPR151 confirm inactive | GPR119 ag inactive
Cc1ccc(-c2noc(CN(C(=O)CCN3C(=O)c4ccccc4C3=O)C(C)C)n2)cc1	GPR151 ag 5.1 | GPR151 confirm inactive | GPR119 ag inactive
CC(C)CN1C(=O)C(=O)N(CC(=O)NC2CCCc3ccccc32)C1=O (configuration not stated)	none
CCCN(CCC)S(=O)(=O)c1ccc(C(=O)Nc2nc3c(ccc4ccccc43)s2)cc1	none
COC(=O)c1ccc(C2N(c3ccc(C)cc3)CCN2c2ccc(C)cc2)cc1	none
COc1cc(OC)nc(CSCCNC(=O)CN(C)OC)n1	none
Cc1nnc2sc(SCc3ccc([N+](=O)[O-])cc3)nn2c1=O	none
CN1C(=O)c2ccc(C(=O)Nc3ccccc3I)cc2C1=O	GPR151 ag 5.2 | GPR151 confirm inactive | GPR119 ag inactive
NS(=O)(=O)c1ccc(N=Cc2ccc[nH]2)cc1	none
Cc1ccc(Oc2cccc(NC(=O)c3cccc4ccccc34)c2)nn1	GPR151 ag 5.6 | GPR151 confirm inactive | GPR119 ag inactive
COc1ccc(CCNC(=O)NC2CC(=O)N(c3ccccc3)C2)cc1 (configuration not stated)	GPR151 ag 6.1 | GPR151 confirm inactive | GPR119 ag inactive
CC(C)n1c(Nc2ccnn2C)nc2c(NCCCN3CCCC3=O)ncnc21	none
CC(C)CO/N=C1\C[C@@H](O)[C@@H](O)[C@@H]2[C@@H]3C(=O)N(Cc4ccccc4)C(=O)[C@@H]3CC[C@H]12	none (no result: TEAD-YAP inh)
COc1ccc(NC(=O)CSc2nc3cc4c(cc3cc2C#N)OCCO4)cc1	none
N#C/C(=C(/O)COc1ccc([N+](=O)[O-])cc1)c1nnc2n1CCCCC2	GPR151 ag 5.8 | GPR151 confirm inactive | GPR119 ag inactive
Cc1cc(C)c2c(c1)CC(C)(C)C(=O)C2=O	none
Cc1cc(Nc2ccccc2)nc(Nc2ccc(-n3ccnc3)cc2)n1	none
Cc1cc(=O)[nH]c(NC2CCN(C(=O)C(C)(C)c3ccc(Cl)cc3)CC2)n1	none
Cc1ccc2c(c1)-c1c(cnn1CC(=O)NC1CC1)CO2	GPR151 ag 6.1 | GPR151 confirm inactive | GPR119 ag inactive
CN(CCc1ccccn1)Cc1ccc(Br)cc1	none
O=C(Nc1ncc(Cc2ccc(Cl)cc2Cl)s1)c1ccc(Cl)cc1	GPR151 ag 5.7 | GPR151 confirm inactive | GPR119 ag inactive
CCCCC(C)NC(=O)C1CC(=O)N(c2ccc(OCC)cc2)C1 (configuration not stated)	GPR151 ag 5.5 | GPR151 confirm inactive | GPR119 ag inactive
COc1cc(Nc2nc(NCc3cccc(C(F)(F)F)c3)c3ncn(CCN4CCCC4=O)c3n2)cc(OC)c1OC	GPR151 ag 5.3 | GPR151 confirm inactive | GPR119 ag inactive
COc1ccc(OCC(=O)N/N=C/c2cc3c(cc2[N+](=O)[O-])OCO3)cc1	GPR151 ag 10 | GPR151 confirm inactive | GPR119 ag inactive
NC(CC(=O)O)C(=O)O (configuration not stated)	GPR151 ag 7.8 | GPR151 confirm inactive | GPR119 ag inactive
O=C(NCc1nc2ccccc2[nH]1)c1cncc(-c2ccc(N3CCOCC3)nc2)c1	none
O=C1CC(=O)N(Cc2ccco2)C(=O)N1	none
COc1ccc(OC)c(/C=C2/NC(=O)N(Cc3ccc(Br)cc3)C2=O)c1	none
O=C(NCc1ccncc1)C(=O)NCC1CCCO1 (configuration not stated)	none
CC(C)N1C(=O)C(O)(CC(=O)c2ccc3ccccc3c2)c2ccccc21 (configuration not stated)	GPR151 ag 6.2 | GPR151 confirm inactive | GPR119 ag inactive
c1ccc(CN2CCC(Nc3ccnc(N4CCc5ccccc5C4)n3)CC2)cc1	none
COc1ccc(OC)c(NC(=O)c2ccccc2C(F)(F)F)c1	GPR151 ag 6.6 | GPR151 confirm inactive | GPR119 ag inactive
c1ccc(-c2nc(-c3cccnc3)cc(N3CCN(c4ccccn4)CC3)n2)cc1	none
CCOC(=O)C1CCN(C(=O)Nc2ccc(Cl)cc2Cl)CC1	GPR151 ag 5.4 | GPR151 confirm inactive | GPR119 ag inactive
COC(=O)c1ccc(CN2CCN(c3ccc(C(F)(F)F)cn3)C2=O)cc1	none
COc1ccc([N+](=O)[O-])cc1NC1CCCCC1C (configuration not stated)	GPR151 ag 5.7 | GPR151 confirm inactive | GPR119 ag inactive
CCc1cc2c(cc3c(=O)n(CC(=O)NCc4ccc(OC(C)C)cc4)ncn32)s1	none
